Compound activity from PubChem BioAssay.
Rows were chosen to be rich in hits. Some 5.2% of all compounds tested hit in one or more screens of this group.
NadD inh – inhibitors of S. aureus NadD, primary screen, biochemical, colorimetric, uHTS; purified NadD enzyme, colorimetric absorbance read-out; inhibition, % at 20 µM; 360,000 compounds, 0.78% hits; in the data active = inhibition above about 26%
SKN-1 block – suppressors of acrylamide-induced Pgst-4::GFP reporter in worms, primary screen, SKN-1 inhibitor project, whole organism, uHTS, GFP/RFP fluorescence ratio, strain VP596; C. elegans VP596 Pgst-4::GFP/RFP ratio, 24 h; inhibition, % at 21.8 µM; 360,000 compounds, 0.49% hits; AID 624304, 2012;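 active = interference check ratio from 0.5 to 1.5 plus GFP to RFP signal ratio inhibition reaching or exceeding a fixed threshold, cut at about 30% in these data, passing the limit was not always enough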
NR3A LBD binder – binders of NR3A ligand-binding domain, primary screen, biophysical, differential scanning fluorimetry, uHTS. NR3A LBD differential scanning fluorimetry, Tm shift; 0% = protein alone, 100% = glycine-bound protein. Tm shift relative to glycine control, % at 25 µM. AID 1259313, 2017. 340,000 compounds, 2.5% hits;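 active = melting temperature shift of at least 10% of the positive control shift, at one fixed dose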
Vif imaging – HIV Vif self-association inhibitors, primary screen, imaging, HEK293T, single point; HEK293T cells, Vif self-association by quenched fluorescence, 24 h; inhibition, % at 7.49 µM; 340,000 compounds, 0.35% hits; AID 602346, 2012; in the data active = inhibition above about 50%, passing the limit was not always enough; inconclusive = no clear call, values can overlap the other calls; inactive = below about 31%
esBAF inh – Bmi1 luciferase reporter increase in mESCs, primary screen, esBAF inhibitor project, mouse ES cells, Bmi1 luciferase knock-in, single point; 24 h; 100% = twice the neutral-well signal; reporter increase, % at 12.5 µM; 350,000 compounds, 2% hits; AID 602393, 2012; in the data active = activation above about 40%; inconclusive = no clear call, values can overlap the other calls;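 note: 0% = median of the plate's neutral control wells and 100% = double that signal; a rise in the Bmi1 reporter signal indicates esBAF inhibition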
SMARCA2 activ – SMARCA2 (BRM) function activators, primary screen, cell-based, luminescence, high throughput; 370,000 compounds, 1% hits; activation, % at 9.1 µM; MG213 cells, MMTV-luciferase reporter, dexamethasone, overnight; AID 652017, 2013; in the data active = activation above about 7.8%;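 note: 0% = vehicle wells and 100% = reference activator wells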
* marks the source's active call; other numbers are inactive results; ? = inconclusive; nt = no result shown.

SMILES | NadD inh | SKN-1 block | NR3A LBD binder | Vif imaging | esBAF inh | SMARCA2 activ
COC(=O)c1ccc(C(=O)OC)c(NC(=O)COC(=O)C23CC4CC(CC(O)(C4)C2)C3)c1 | 2 | -17 | 2 | 52* | -1 | -3
CCC(=O)c1ccc(OCC(O)CN2CCN(S(=O)(=O)N3CCCCC3)CC2)cc1 (stereo unspecified) | 0 | 35* | -2 | -9 | -2 | 1
Cc1ccc(-c2nc(-c3nccc4ccccc34)oc2-c2ccccc2)cc1 | 7 | 17 | 11* | 5 | nt | 4
Cn1c(-c2ccccc2O)cc2ccccc21 | -1 | 8 | -10 | -12 | 2 | -1
Cc1cccc(-n2ncc3c(NCc4ccco4)ncnc32)c1 | -4 | -9 | 0 | -6 | 82* | 5
COCc1nnc(NC(=O)CCCCCN2C(=O)c3ccccc3C2=O)s1 | -6 | -23 | 0 | 8 | 3 | -2
COc1ccc([N+](=O)[O-])cc1NC(=O)Nc1ccc(OC)c(OC)c1 | -2 | 6 | -6 | -3 | 3 | -2
COc1ccc(CN(C)C[C@@H]2Oc3ccc(NC(=O)Nc4ccc(OC)cc4)cc3C(=O)N([C@H](C)CO)C[C@@H]2C)cc1 | nt | nt | nt | nt | 1 | nt
C[C@H](CO)N1C[C@H](C)[C@@H](CN(C)C)Oc2ncc(-c3ccccc3F)cc2C1=O | nt | nt | nt | nt | -2 | nt
CCCNC(=O)C[C@@H]1CC[C@@H]2[C@H](COC[C@@H](O)CN2C(=O)CC)O1 | nt | nt | nt | nt | -8 | nt
O=C(O)c1cccc(-c2csc(C(O)c3cccc(Cl)c3)n2)c1 (stereo unspecified) | -4 | -1 | nt | -10 | 48* | 4
COc1ccc(-c2nn(-c3ccccc3)cc2/C=N/NS(=O)(=O)c2ccccc2)cc1 | 3 | 2 | 21* | -5 | nt | 2
C[C@H](CO)N1C[C@H](C)[C@H](CN(C)C(=O)Nc2cccc3ccccc23)Oc2ccc(NC(=O)CCN3CCOCC3)cc2CC1=O | nt | nt | nt | nt | -3 | nt
NC(=S)c1ccc(OCCCc2ccccc2)cc1 | -1 | 9 | nt | -4 | 71* | 6
COc1cccc(-c2cc(C(=O)Nc3ccc4c(c3)OCO4)no2)c1 | 2 | 1 | 15* | 7 | 29 | 0
CCN(C(C)=O)c1cnc(C=NNC(N)=S)c2ccccc12 | 4 | 12 | 0 | -3 | nt | -4
Cn1cccc1/C=C1\SC(=S)N(NC(=O)c2ccccc2)C1=O | -5 | 38* | -7 | 16 | nt | -1
COc1ccc(S(=O)(=O)Nc2cccc3c2O[C@@H](CN(C)C(=O)Nc2ccc(F)cc2)[C@@H](C)CN([C@@H](C)CO)C3=O)cc1 | nt | nt | nt | nt | 0 | nt
CC1CCN(c2nc(-c3cccnc3)nc3scc(-c4ccccc4)c23)CC1 | 11 | 15 | 1 | -38 | nt | 2
Cc1cccc(C(=O)Oc2ccc(/C=N/NC(=O)c3ccncc3)cc2)c1 | 0 | 11 | -16 | -1 | nt | 3
CC(=O)Nc1ccc(NC(=O)COc2ccc(-c3ccc(C#N)cc3)cc2)cc1 | -6 | -21 | 1 | 55* | -7 | -1
CC=Cc1ccc2n(c1=O)C[C@@H]1[C@@H](CO)[C@H](C(=O)NCc3ccc(F)cc3)N(Cc3cncnc3)[C@H]21 (mixture of isomers) | nt | nt | nt | nt | 0 | nt
N#CCC(CNc1ncc(C(F)(F)F)cc1Cl)OC(=O)c1ccc(Cl)cc1Cl (stereo unspecified) | -2 | 14 | 14* | -4 | nt | -2
Nc1ccc(-c2cc(-c3cccc(N)c3)nc(-c3ccccc3)n2)cc1 | 0 | -2 | 22* | 16 | -8 | -4
CC(C)c1cc(C(=O)Nc2cc(Cl)ccc2O)no1 | -12 | -13 | -5 | 8 | 55* | 3
SMILES | NadD inh | SKN-1 block | NR3A LBD binder | Vif imaging | esBAF inh | SMARCA2 activ
C=CCNC(=O)c1ccc(-c2cccc([N+](=O)[O-])c2)o1 | 1 | 12 | -1 | -2 | 46* | 4
O=C(CCN1C(=O)/C(=C/c2cccs2)SC1=S)Nc1ccccc1O | 4 | -3 | 15* | -12 | -1 | 1
CN(C)S(=O)(=O)c1cccc(C(=O)NC2CCSc3ccccc32)c1 (stereo unspecified) | -1 | -1 | 1 | 99* | 8 | -1
Cc1ccc(S(=O)(=O)N2CCC(C(=O)Nc3ccc(S(=O)(=O)N4CCOCC4)cc3)CC2)cc1 | -7 | -24 | -6 | -26 | 4 | -3
O=C(C[C@H]1CC[C@@H](NC(=O)c2ccc(F)cc2)[C@H](CO)O1)NCc1ccncn1 | nt | nt | nt | nt | -4 | nt
CN1CCN(C(=O)C[C@@H]2CC[C@H]3[C@@H](COC[C@H](O)CN3C(=O)C3CCCC3)O2)CC1 | nt | nt | nt | nt | -3 | nt
COc1ccc(C(=O)c2sc3nc(C)cc(-c4cccs4)c3c2N)cc1OC | 4 | -11 | 9 | 176* | nt | -2
O=C(CSc1nc2ccccc2o1)N1c2ccccc2Sc2ccc(C(F)(F)F)cc21 | 3 | -4 | 12* | 5 | nt | -6
Cc1cc(Cl)c2oc(C(=O)N(C)Cc3ccon3)c(C)c2c1 | -7 | 23 | -3 | 3 | 71* | 1
CO[C@@H]1CN(C)C(=O)c2ccc(NC(=O)c3ccccc3)cc2OC[C@H](C)N(C(=O)C2CC2)C[C@H]1C | nt | nt | nt | nt | -2 | nt
COc1ccc(S(=O)(=O)N(C)C[C@H]2Oc3c(NC(=O)Nc4ccccc4)cccc3C(=O)N([C@@H](C)CO)C[C@H]2C)cc1 | nt | nt | nt | nt | 5 | nt
Cc1ccnc(NC(=O)c2sc3ccccc3c2Cl)c1 | -3 | -1 | -2 | 0 | nt | 1
C#CCOCCOCCOCCNc1nc(N2CCN(C(=O)CCCCCCCCCCNC(=O)[C@H]([C@@H](C)CC)n3cc(CCCCCN)nn3)CC2)nc(N2CCN(C(=O)CCCCCCCCCCNC(=O)[C@@H]([C@H](C)O)n3cc(C)nn3)CC2)n1 | 33* | -3 | 17* | -2 | -2 | nt
C[C@H]1CN([C@@H](C)CO)C(=O)Cc2cc(NS(=O)(=O)c3cn(C)cn3)ccc2O[C@H]1CN(C)C(=O)Nc1ccc2c(c1)OCO2 | nt | nt | nt | nt | 1 | nt
CCCSc1ncc(Cl)c(C(=O)Nc2ccc(S(=O)(=O)Nc3ncccn3)cc2)n1 | -11 | -12 | 9 | -1 | -4 | -4
Cc1ccc(S(=O)(=O)N(C)C[C@@H]2Oc3ccc(NC(=O)Nc4ccc(F)cc4)cc3CC(=O)N([C@@H](C)CO)C[C@H]2C)cc1 | nt | nt | nt | nt | 4 | nt
c1ccc(Nc2nc(-c3cccnc3)cs2)nc1 | -3 | 15 | 34* | nt | nt | 0
O=C(Nc1sc2c(c1C(=O)O)CCCC2)c1ccc(F)cc1 | -2 | 0 | -3 | -9 | 68* | 4
CN(C)C(=O)[C@H]1[C@H](CO)[C@H]2Cn3c(ccc(-c4ccccc4)c3=O)[C@@H]1N2C(=O)C1CCC1 | nt | nt | nt | nt | -1 | nt
COc1ccc(NC(=O)N(C)C[C@@H]2OCCCC[C@@H](C)Oc3ccc(NC(=O)Nc4cccc5ccccc45)cc3C(=O)N([C@@H](C)CO)C[C@H]2C)cc1 | nt | nt | nt | nt | 5 | nt
